Screening data (PubChem)
hDAT+cocaine: changed human dopamine transporter uptake under cocaine IC80. LLC-PK1 hDAT cells, [14C]-dopamine uptake with cocaine IC80; actives deviate in either direction. 1.3% of 110,000 active. B-score at 10 µM;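 active = Z score or B-score, a plate-position-corrected score, falls beyond the plate's 99.7% confidence bounds, in either direction; inactive = both scores lie inside the 99.7% bounds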;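 note: scored against the spread of the other compound wells on the same plate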
D1 allo mod: allosteric modulators of human D1 dopamine receptor. P21728. HEK293 D1, CRE-luciferase, dopamine EC30 potentiation; actives deviate in either direction. B-score at 10 µM. 5.9% of 58,000 active;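 active = luminescence count or its row- and column-corrected plate score outside the 99.7% band of the plate's sample wells, on either side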
Target sequence (P21728 whole entry, looked up): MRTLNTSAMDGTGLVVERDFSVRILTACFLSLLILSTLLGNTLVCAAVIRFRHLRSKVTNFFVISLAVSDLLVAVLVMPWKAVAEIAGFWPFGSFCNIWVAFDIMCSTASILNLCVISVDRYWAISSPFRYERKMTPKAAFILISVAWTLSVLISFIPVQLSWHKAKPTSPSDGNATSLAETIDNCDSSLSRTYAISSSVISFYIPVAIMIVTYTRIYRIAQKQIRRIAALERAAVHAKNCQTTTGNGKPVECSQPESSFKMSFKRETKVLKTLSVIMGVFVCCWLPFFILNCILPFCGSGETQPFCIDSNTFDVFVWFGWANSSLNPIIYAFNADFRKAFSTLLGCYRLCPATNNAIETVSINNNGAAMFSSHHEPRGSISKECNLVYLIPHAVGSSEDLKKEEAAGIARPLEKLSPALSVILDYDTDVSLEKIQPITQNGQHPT
PostGolgi yeast: growth inhibition of a yeast mutant, post-Golgi transport screen | inhibition, % at 10 µM | AID 739 | post-Golgi transport phenotypic cell assay | 0.9% of 98,000 active;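 note: yeast cells grown in 1536-well plates; yeast grown about 18 h at 30C before absorbance read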
PostGolgi ctrl: growth of the yeast control strain, post-Golgi counter-screen; 5% of 98,000 active; efflux-deficient yeast background strain, growth absorbance A615, 16 h; inhibition, % at 10 µM
Cav3 T inh: human Cav3.2 channel inhibition, primary screen; B-score at 10 µM; 4% of 100,000 active; AID 449739; Cav3.2-expressing cells, Fluo-4 calcium fluorescence FDSS; stronger effect = lower value;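 active = single-dose well whose peak fluorescence ratio is a statistical outlier from its plate by either plate-standardised score or position-corrected B-score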
PLAP act: human PLAP activation. P05187. purified PLAP enzyme, luminescent substrate read-out; stronger effect = higher value. activation fold at 20 µM. 1.2% of 96,000 active. AID 696; in the data active = activation fold above about 2
* = called active by the depositor; nt = not tested or not shown. Sampled rows, rich in hits. Any-hit rate of the full collection: about 12%. Cut-off read from the data, not from the text of the source, unless noted: active = inhibition above about 30%; inactive = the rest.

SMILES | hDAT+cocaine | D1 allo mod | PostGolgi yeast | PostGolgi ctrl | Cav3 T inh | PLAP act
COc1ccc(CCn2nnnc2C(CC(C)C)N2CCN(c3ncccn3)CC2)cc1OC (stereo not drawn) | nt | 0.55 | -10 | -3 | nt | 1.4
CCOC(=O)c1ccc(Nc2nc(-c3cccnc3)nc3ccccc23)cc1 | 0.01 | nt | -12 | 12 | 0.0093 | 1.2
COc1ccc(-c2c3c(=O)n(C)c(=O)n(C)c3cn2Cc2cccnc2)cc1 | -8.7* | -0.25 | 6 | 25 | 1.4 | 1.1
NNC(=O)CN1C(c2ccc(Cl)cc2)=Nc2ccc(Br)cc2C1c1ccccc1 (stereo not drawn) | 1.7 | nt | -2 | 22 | -9.9* | 1.3
Cc1ccc(C(C(=O)NC2CCCC2)N(C(=O)CCC(=O)Nc2cc(C)on2)c2ccccc2)cc1 (stereo not drawn) | -0.16 | nt | nt | nt | 0.55 | nt
CCOC(=O)c1cnc(-n2nc(C)cc2C)nc1NC | 0.36 | -1.9 | 4 | -3 | 0.19 | 1.6
CCOc1cc(C2c3c(n[nH]c3C)C(=O)N2c2ccc(C)cc2)ccc1O (stereo not drawn) | 0.37 | 1.4 | -1 | -6 | 0.96 | 1.9
O=C(Nc1ccc(Br)cn1)C1CCCN1S(=O)(=O)c1ccccc1 (stereo not drawn) | 2.2 | nt | -17 | 3 | 0.26 | 0.7
Cc1ccc(S(=O)(=O)N2CCN(c3ccc4nnc(-c5ccccc5)n4n3)CC2)cc1 | 1.2 | nt | -10 | 34* | 2.1 | 1.5
Cc1csc(NC(=O)CSCC(=O)Nc2ccccc2)n1 | 0.0011 | 0.13 | 6 | 22 | 0.029 | 0.9
O=C(c1ccccc1)N1CCN(C(=O)c2cc3ccccc3o2)CC1 | -0.7 | nt | 3 | 31* | 1.4 | 0.9
O=C1[C@H]2[C@@H](C(=O)N1c1cc(Cl)cc(Cl)c1)[C@]1(C(=O)Nc3ccccc31)N1CCC[C@@H]21 | 3.8* | 0.28 | -2 | 25 | -1.9 | 1.4
CC1CCc2c(sc3nc(CN4CCOCC4)nc(NS(=O)(=O)c4cccc([N+](=O)[O-])c4)c23)C1 (stereo not drawn) | nt | nt | -2 | 23 | nt | 2.1*
Cc1ccc([N+](=O)[O-])cc1NC(=O)CN(C(=O)c1ccc(Cl)cc1)C1CCCCC1 | 0.15 | nt | -12 | 25 | -9.4* | 1.1
Cc1cc(C)nc(SCc2nnc(SCC(=O)N3CCCc4ccccc43)o2)n1 | 3.3* | -0.0028 | -7 | 14 | -0.5 | 1.6
CC(C)CNC(=O)c1ccc(Cl)c(Cl)c1 | 0.14 | nt | 11 | 15 | 0.56 | 1
CCOc1ccc(NC(=O)C/C(N)=N/O)cc1 | 0.32 | -0.17 | 35* | -4 | -0.16 | 1.1
Cc1nc2c(-c3ccc(F)cc3)c(C)nn2c(C)c1CCC(=O)N1CCC(Cc2ccccc2)CC1 | -0.52 | nt | 5 | 32* | -6.2* | 1.7
CCCOCCOC(=O)C1=C(C)NC(=O)NC1c1cc(Cl)c(O)c(OC)c1 (stereo not drawn) | -0.66 | -0.19 | 3 | 5 | 0.48 | 1.1
Cc1cc(N2CCN(C(=O)OC(C)(C)C)CC2)n2ncnc2n1 | 0.74 | 0.27 | 10 | -8 | 0.19 | 0.9
CCN1/C(=C/c2ccc3cccc(C)c3[n+]2CC)Sc2ccccc21 | -1.4 | nt | 1 | 98* | -3.9* | 0.4
O=c1c2ccccc2nnn1CSc1nnc(COc2ccc(Cl)cc2)n1Cc1ccco1 | -1.3 | 0.28 | 103* | 82* | -0.81 | 1.1
O=c1c2ccccc2nc(-c2ccc(Cl)cc2)n1C1CCS(=O)(=O)C1 (stereo not drawn) | -0.85 | nt | nt | nt | -4.2* | nt
CCn1c(SCC(=O)Nc2ccccc2C(=O)OC)nnc1-c1ccoc1C | 2.3 | -0.44 | 1 | 9 | 1.4 | 1
Cc1ccc(C(=O)Nc2ccc(S(=O)(=O)N3CCN(C)CC3)cc2)cc1 | -0.25 | nt | nt | nt | -2.6 | nt
SMILES | hDAT+cocaine | D1 allo mod | PostGolgi yeast | PostGolgi ctrl | Cav3 T inh | PLAP act
O=C(Nc1nccs1)Oc1ccccc1 | 1.1 | 0.5 | -5 | 37* | 0.43 | 0.9
CCOc1ccccc1C1CC(=O)Nc2cc3c(cc21)OCCO3 (stereo not drawn) | -0.66 | 2.5 | 7 | 8 | -2.2 | 0.9
COc1ccc(NC2SC(=O)N(CC(=O)O)C2=O)cc1 (stereo not drawn) | 1 | -0.82 | 9 | 37* | -0.85 | 1
C=CCn1c(Cc2ccc(OC)cc2)nnc1SCC(=O)NCCc1ccccc1 | 0.52 | nt | -18 | 3 | -0.42 | 1
Cc1ccc(-n2[nH]c(C)c(/C=C3/C=Nc4ccccc43)c2=O)cc1C | -0.54 | nt | nt | nt | -0.053 | nt
Cc1cc2ncn(C(=O)N3CCC(C)CC3)c2cc1C | -0.011 | nt | nt | nt | -6.5* | nt
N=c1n(CCO)c2ccccc2n1Cc1ccccc1Cl | -0.21 | -0.81 | -23 | 3 | 0.79 | 0.9
COc1ccc(-n2c(C)c(C(C)=O)c3cc(O)ccc32)cc1 | -0.86 | nt | -1 | 32* | -0.13 | 1
Cc1ccc(S(=O)(=O)CC(=O)Nc2nc(-c3ccccc3)cs2)cc1 | 0.11 | nt | -13 | 63* | -7.2* | 1.1
NC(=O)c1c(NC(=O)CSc2nnc(-c3ccccc3)n2CC2CCCO2)sc2c1CCC2 (stereo not drawn) | 2.7* | nt | 13 | 16 | 0.38 | 1.5
Cc1ccc(S(=O)(=O)NCCC2(C(C)C)CCOC(C)(C)C2)cc1 (stereo not drawn) | -0.2 | nt | -4 | 8 | -0.71 | 1.1
CCOC(=O)c1c(-c2ccccc2)nc2ccccn12 | -0.15 | nt | 5 | 12 | 0.029 | 0.8
COc1cccc(NC(=O)NCCCN2CCN(c3ccc(F)cc3)CC2)c1 | 0.029 | -5.1* | 9 | 2 | -0.68 | 1.1
COC(=O)c1ccc(S(=O)(=O)c2ccccc2)c(N)c1 | -0.84 | nt | -1 | 9 | -0.053 | 0.8
CC1(C)Cc2c(C#N)c(OCC(=O)c3ccc(Cl)cc3)nc(-c3ccco3)c2CO1 | -2.4* | 0.47 | -16 | 21 | nt | 0.8
Cc1nnc(C)n1/N=C/c1cc(Br)ccc1O | 0.97 | 1.2 | 3 | -1 | -0.66 | 1.1
O=C(c1cc(C2CC2)nc2ccccc12)N1N=C(C(F)F)CC1(O)C(F)F (stereo not drawn) | 0.4 | nt | nt | nt | -3.5 | nt
CC(/C=C(\NC(=O)c1ccccc1)C(=O)N=Nc1c(O)[nH]c2ccc(C)cc12)=C\c1ccccc1 | 1.1 | nt | -14 | 7 | nt | 1.2
Cc1ccc(C2/C(=C(\O)c3c(C)nc4ccccn34)C(=O)C(=O)N2CCCN2CCOCC2)o1 (stereo not drawn) | nt | 0.024 | nt | nt | nt | nt
Cc1cc([N+](=O)[O-])ccc1NCc1ccccc1 | -0.026 | nt | -5 | 11 | -1.7 | 0.5
S=C(NCCC(c1ccccc1)c1ccccc1)Nc1ccccc1Cl | -0.85 | nt | 3 | 9 | -3.4 | 1
Cc1cc2n(n1)C(c1c[nH]c3ccccc13)Nc1ccccc1-2 (stereo not drawn) | 2.6 | 0.87 | 11 | 55* | -0.38 | 1.2
CCS(=O)(=O)N1CCN(C(=O)c2ccc(-c3ccccc3)cc2)CC1 | -0.038 | 0.28 | -6 | 16 | 0.1 | 1.4
CC(C)c1ccc2oc(=O)cc(CN3CCN(c4ccc(F)cc4)CC3)c2c1 | -0.072 | 0.059 | 5 | 33* | nt | 1.1
CCOC(=O)C1CCN(C(=O)c2ccc3snnc3c2)CC1 | -0.072 | -0.029 | nt | nt | 0.76 | nt
COc1ccc(-c2nnc(SCC(=O)N(Cc3ccccc3)C(C)(C)C)o2)cc1OC | -0.56 | 0.34 | 5 | 12 | -7.1* | 1.5
